Shown is part of a subset that was picked to be rich in hits.
Cruzain inh noDet: qHTS Assay for Promiscuous and Specific Inhibitors of Cruzain (without detergent). Cruzipain (Trypanosoma cruzi), P25779. purified cruzain, Z-FR-AMC fluorescence, no detergent. Potency, µM, most hits filed as inhibitors. 2.3% of 200,000 active. AID 1476, 2009; further: nearly all actives have a fitted effect of over 40% in size
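Purified cruzain at 1.5 nM, pre-incubated 15 min with compound at room temperature in 100 mM sodium acetate pH 5.5, 5 mM DTT, 0.00005% Triton X-100. Reaction started with 2 uM Z-FR-AMC; AMC fluorescence increase over 60 s gives rate.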
Cruzain inh Det: qHTS Assay for Promiscuous and Specific Inhibitors of Cruzain (with detergent); purified cruzain, Z-FR-AMC fluorescence, 0.01% Triton; Potency, µM, hits mostly inhibitors; 0.43% of 200,000 active; AID 1478, 2009; further: nearly all actives have a fitted effect of over 40% in size
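Z-FR-AMC hydrolysis (2 uM substrate) by cruzain (1.5 nM) monitored kinetically at ex 360/em 450 nm after 15 min room-temperature compound exposure; 0.01% Triton X-100, pH 5.5, 5 mM DTT.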
Giardia FBPA inh: qHTS Assay for Inhibitors of Fructose-1,6-bisphosphate Aldolase from Giardia Lamblia; A8B2U2; purified Giardia FBPA; Potency, µM (titrated, usually from 59.6 µM), actives largely listed as inhibitors; 0.71% of 290,000 active; AID 2451, 2010; further: nearly all actives have a fitted effect of over 55% in size
Target sequence (A8B2U2 whole entry, looked up): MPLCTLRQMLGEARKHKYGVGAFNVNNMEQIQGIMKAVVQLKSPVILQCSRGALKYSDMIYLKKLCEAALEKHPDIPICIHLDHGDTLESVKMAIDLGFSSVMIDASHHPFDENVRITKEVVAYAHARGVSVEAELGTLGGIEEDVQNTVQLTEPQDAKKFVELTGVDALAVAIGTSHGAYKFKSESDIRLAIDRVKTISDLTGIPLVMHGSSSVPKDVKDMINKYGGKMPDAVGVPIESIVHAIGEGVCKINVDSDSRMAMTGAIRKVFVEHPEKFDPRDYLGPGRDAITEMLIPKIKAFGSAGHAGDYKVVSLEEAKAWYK
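Giardia FBPA (40 nM reagent) was preincubated 10 min at RT with compound (up to 57.5 uM final), then substrate plus GAPDH/TPI/NAD/arsenate coupling system with diaphorase/resazurin was added; resorufin fluorescence (525/598 nm) was read after 20 min.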
Large screens that a line does not name were inactive; ! = not confirmed by another sample. The call rests on the fitted dose curve; in most records, active means well fitted curve in the direction sought with a large enough effect; inconclusive means small, poorly fitted or top-dose-only effect, or another doubt; inactive means no such curve, though single readings can be large; an effect the other way counts as inactive or inconclusive.

O=C(/C=C/c1ccc(O)cc1)c1ccc(NC2=C(N3CCCCC3)C(=O)c3ccccc3C2=O)cc1	Cruzain inh noDet 13µM, Giardia FBPA inh inconclusive
COc1ccc(Cn2c(=N)c(C(=O)NCC3CCCO3)cc3c(=O)n4ccccc4nc32)cc1 (stereo not given)	none (no result: Cruzain inh noDet, Cruzain inh Det)
Cc1ccc2nc(SCC(=O)c3ccc4c(c3)OCO4)[nH]c2c1	Cruzain inh noDet inconclusive
COc1ccc(Cl)cc1NC(=O)c1c(C(=O)Nc2cccc(C)c2C)sc2nc(C)cc(=O)n12	none (no result: Giardia FBPA inh)
O=C1c2ccccc2C(O)(O)[C@@]1(O)[C@]1(O)C(=O)c2ccccc2C1(O)O	none (no result: Giardia FBPA inh)
CCCOc1ccc(C2C(=O)N(C3CCCCCC3)CC(=O)N2CCC)cc1OC (stereo not given)	none (no result: Giardia FBPA inh)
O[C@@H](c1cc([C@@]23C[C@H]4CC[C@@H]2C[C@H](C4)C3)nc2c(Cl)cc(Cl)cc12)C1CCCCN1 (stereo not given in full)	none (no result: Giardia FBPA inh)
COc1ccc(-c2ccc(C#N)c(SCC(=O)Nc3sc4c(c3C#N)CCC4)n2)cc1	Cruzain inh noDet 13µM
COc1ccc(N2CCN(c3oc(/C=C/c4cccc(OC)c4)nc3C#N)CC2)cc1	none (no result: Giardia FBPA inh)
Cc1nn(-c2ccccc2)c(C)c1/C=N/NC(=O)CSc1nc2ccccc2c(=O)n1-c1ccc(Br)cc1	Cruzain inh noDet 15.8µM
COC(=O)c1ccccc1NC(=O)CN1C(=O)C2CCCN2c2ncc(Cl)cc21 (stereo not given)	Cruzain inh noDet 10µM
CCCCc1nc2c(c3c1C[C@H](C)OC3)CN(C(=O)COC)CC2	none (no result: Cruzain inh noDet, Cruzain inh Det)
COc1ccc(-c2nc3sc(CCNC(=O)C(=O)Nc4ccccc4C#N)c(C)n3n2)cc1	none (no result: Giardia FBPA inh)
CCOc1ccc(OCC)c(NC(=O)CCS(=O)(=O)c2ccc(Br)s2)c1	none
Cc1cc(C)c(Nc2cc(S(=O)(=O)O)c(N)c3c2C(=O)c2ccccc2C3=O)c(C)c1	Cruzain inh noDet inconclusive, Cruzain inh Det 25.1µM
O=C(CCS(=O)(=O)c1ccccc1)Nc1ccc(-c2nc3ccccc3s2)c(O)c1	Cruzain inh noDet 10µM
CCc1nnc(NS(=O)(=O)c2ccc(NC(=S)Nc3ccc(F)cc3)cc2)s1	none
CCCc1ccc(-c2cc(C(=O)NCCc3ccc(S(N)(=O)=O)cc3)c3ccccc3n2)cc1	none
CCc1ccc2ncc3c(-c4ccc(F)cc4)nn(CC(=O)NC4CCCCC4)c3c2c1	Cruzain inh noDet inconclusive (no result: Giardia FBPA inh)
Oc1ccc(Cl)cc1-c1cc(-c2ccccc2Cl)[nH]n1	Cruzain inh noDet inconclusive
COc1cc(/C=c2\sc3n(c2=O)CCCN=3)ccc1O	none
COc1ccc(CCNC(=O)c2cc3c(=O)n(C)c4cc(Cl)ccc4c3s2)cc1OC	none (no result: Giardia FBPA inh)
Cc1ccc(S(=O)(=O)NC(Cc2ccccc2)C(=O)NN)cc1 (stereo not given)	none (no result: Cruzain inh noDet, Cruzain inh Det)
CCCCOc1ccc(Cn2c(=O)oc3ccc(C)cc32)cc1	none (no result: Giardia FBPA inh)
CCN(C(=O)Cn1c(C(=O)OC)cc2sc(Cl)cc21)c1cccc(C)c1	none (no result: Giardia FBPA inh)
Cc1ccc(OCC(=O)Nc2ccc3nn(-c4ccc(C)cc4)nc3c2)cc1	none (no result: Giardia FBPA inh)
CCCCOc1ccc(S(=O)(=O)NCc2csc(-c3ccc(OC)cc3)n2)cc1	none (no result: Giardia FBPA inh)
CCOC(=O)c1c(NC(=O)CN2C(=O)NC3(CCC(CC)CC3)C2=O)sc(C)c1-c1ccc(C)cc1 (stereo not given)	Cruzain inh noDet 20µM
Cc1cc(C(=O)COc2ccc(-c3nnco3)cc2)c(C)n1Cc1ccccc1	Cruzain inh noDet 15.8µM
N#Cc1ccc(-c2ccccc2)nc1SCC(=O)c1cccc(Cl)c1	Cruzain inh noDet 12.6µM
CC1=CC(=O)C=C(C)C1=NOS(=O)(=O)c1ccccc1	Giardia FBPA inh 3.97µM
O=C(COc1ccc(-c2nnco2)cc1)NCc1ccccc1Cl	none
CC(=O)c1ccc(NC(=O)C(=O)c2cn(CC(=O)N3CCCCC3)c3ccccc23)cc1	Cruzain inh noDet 10µM
CCOC(=O)OCC1C=C[C@H](c2cc(-c3ccccc3)ccc2O)C(c2ccc(C(C)=O)cc2)O1 (stereo not given in full)	none (no result: Cruzain inh noDet, Cruzain inh Det)
CCc1ccc(NC(=O)CS(=O)CC(=O)NC(C)CCc2ccco2)cc1 (stereo not given)	Cruzain inh noDet 25µM
Cc1csc2nc(-c3cccc(NS(C)(=O)=O)c3)cn12	none (no result: Giardia FBPA inh)
Clc1nc(Cl)nc(Cl)n1	none (no result: Giardia FBPA inh)
COc1ccc(Nc2oc(-c3ccc(COc4ccccc4C)o3)nc2C#N)cc1	Cruzain inh noDet inconclusive (no result: Giardia FBPA inh)
CC1=C(/C=C/C(C)=C/C=C/C(C)=C/C(=O)Nc2ccc(O)cc2)C(C)(C)CCC1	Cruzain inh noDet 16µM!
O=C(O)COc1cccc(-c2ocnc2-c2nc(-c3ccccc3)c(-c3ccccc3)o2)c1	Cruzain inh noDet 7.9µM
CCOC(=O)c1ccc(S(=O)(=O)NCC(c2ccc(N(C)C)cc2)c2c[nH]c3ccccc23)cc1 (stereo not given)	Cruzain inh noDet inconclusive
COC(=O)c1ccccc1NC(=O)Cn1c(=O)n(-c2ccc(C)cc2)c(=O)c2ccccc21	none (no result: Giardia FBPA inh)
